# Rows were chosen to be rich in hits. Some 12% of all compounds tested hit in one or more screens of this group.
# G9a block: qHTS Assay for Inhibitors of Histone Lysine Methyltransferase G9a | AID 504332, 2011 | 350,000 tested, 8.8% active | G9a H3K9 monomethylation, AlphaScreen, 2 h | Potency, µM (series often up to 102 µM), for inactives: top-dose activity, negative = inhibition, most hits filed as inhibitors | Histone-lysine N-methyltransferase EHMT2 (Homo sapiens), Q96KQ7; note: % is set by controls: 0 for no effect and ±100 for the full control effect; nearly all actives have a fitted effect of over 75% in size
# Target sequence (Q96KQ7 913-1193 limits assumed): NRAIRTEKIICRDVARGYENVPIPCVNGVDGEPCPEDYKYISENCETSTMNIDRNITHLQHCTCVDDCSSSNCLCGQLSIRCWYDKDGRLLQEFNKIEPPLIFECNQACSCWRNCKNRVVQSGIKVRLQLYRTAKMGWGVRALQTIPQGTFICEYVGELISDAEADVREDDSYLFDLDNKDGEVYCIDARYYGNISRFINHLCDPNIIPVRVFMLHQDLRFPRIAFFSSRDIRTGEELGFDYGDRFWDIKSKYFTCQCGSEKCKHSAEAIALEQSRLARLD
#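 Compounds were preincubated with 20 nM G9a for 15 min, after which biotinylated H3K9 peptide (500 nM) and SAM (20 uM) started a 2 h room-temperature reaction. Monomethylated product was quantified by antibody-based AlphaScreen chemiluminescence.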
# JMJD2A Tudor inh: qHTS Assay for Inhibitors of JMJD2A-Tudor Domain. Lysine-specific demethylase 4A (Homo sapiens), O75164. AlphaScreen JMJD2A-Tudor / H3K4me3 peptide binding. Potency, µM (doses to about 114 µM), inactives show at the top dose activity change, negative = inhibition, actives largely listed as inhibitors. 390,000 tested, 4.4% active; note: % is set by controls: 0 for no effect and ±100 for the full control effect; nearly all actives have a fitted effect of over 50% in size
# BAZ2B inh: qHTS Assay for Inhibitors of BAZ2B | Bromodomain adjacent to zinc finger domain protein 2B (Homo sapiens), Q9UIF8 | AlphaScreen BAZ2B-H3K14Ac peptide displacement | AID 504333, 2011 | Potency, µM (doses to about 114 µM), for inactives: at the top dose activity change, negative = inhibition, usual class: inhibitors | 360,000 tested, 4.4% active; note: % is set by controls: 0 for no effect and ±100 for the full control effect; nearly all actives have a fitted effect of over 60% in size
#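 Multi-concentration screen (max 110 uM) measuring displacement of acetylated histone H3 peptide from BAZ2B by AlphaScreen, using 50 nM protein, 50 nM peptide and 10 ug/mL streptavidin donor plus Ni-chelate acceptor beads.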
# HP1b binding inh: HTS for Inhibitors of HP1-beta Chromodomain Interactions with Methylated Histone Tails | Chromobox protein homolog 1 (Homo sapiens), P83916 | AlphaScreen HP1-beta / biotin-H3K9me3 peptide binding | Potency, µM (doses to about 114 µM), for inactives: at the highest dose activity change, negative = inhibition, most hits filed as inhibitors | 390,000 tested, 0.56% active | AID 540317, 2011; note: nearly all actives have a fitted effect of over 70% in size
# Target sequence (P83916 whole entry, looked up): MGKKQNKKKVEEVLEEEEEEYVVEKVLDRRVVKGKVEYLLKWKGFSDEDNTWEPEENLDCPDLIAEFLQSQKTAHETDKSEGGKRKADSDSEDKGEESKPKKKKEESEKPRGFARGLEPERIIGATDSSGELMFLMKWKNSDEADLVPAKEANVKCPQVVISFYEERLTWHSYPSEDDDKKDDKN
#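 AlphaScreen: HP1-beta (50 nM) preformed 30 min with biotin-H3(1-18)K9me3 peptide (50 nM) in PBS pH 7.4, 0.01% Tween-20. Compound added for 30 min at RT, then streptavidin donor/nickel chelate acceptor beads (10 ug/mL) for 30 min.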
# Sfp PPTase inh: qHTS Assay for Inhibitors of Bacillus subtilis Sfp phosphopantetheinyl transferase (PPTase); AID 1490, 2009; 310,000 tested, 3.5% active; Potency, µM, for inactives: largest response in the series, negative = inhibition, usual class: inhibitors; Biochemical Sfp PPTase activity, qHTS;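 note: the enzyme is Sfp with the accession as filed and its product quenches rhodamine fluorescence; 0% = enzyme reaction without inhibitor and -100% = no enzyme wells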
#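 Compounds were incubated with enzyme (final 15 nM) for 15 min at room temperature before substrate addition started the reaction. Fluorescence at 525 nm excitation, 598 nm emission was recorded immediately and after 30 minutes.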
# PLK1 PBD inh: qHTS for Inhibitors of PLK1-PDB (polo-like kinase 1 - polo-box domain): Primary Screen; Serine/threonine-protein kinase PLK1 (Homo sapiens), P53350; Potency, µM, for the others: max response, negative = inhibition, most hits filed as inhibitors; Plk1 PBD binding of FITC phosphopeptide, fluorescence polarization; 360,000 tested, 2.8% active; note: series mostly up to about 57 µM; % is set by controls: 0 for no effect and ±100 for the full control effect; nearly all actives have a fitted effect of over 65% in size
# An asterisk follows results filed as active; ? = inconclusive; nt = no result shown; [ ] = another dose, or the depositor's remark. Calls come from the whole dose curve; as a rule, active = well fitted curve in the direction sought with a large enough effect; inconclusive = small, poorly fitted or top-dose-only effect, or another doubt; inactive = no such curve, though single readings can be large; an effect the other way counts as inactive or inconclusive. Potency is the fitted concentration of half-maximal effect.
SMILES,G9a block,JMJD2A Tudor inh,BAZ2B inh,HP1b binding inh,Sfp PPTase inh,PLK1 PBD inh
O=C(Cc1ccc(F)cc1)Oc1ccc(C(=S)N2CCCC2)cc1,-19%[59 µM],-21%,0%,-3%,-8%,-27%
COc1ccc(CNC(=O)CC[C@H]2O[C@@H](n3cc(C)c(=O)[nH]c3=O)C[C@@H]2O)cc1,nt,nt,nt,nt,nt,-8%
Cc1ccc(NC2=NCC(=O)N2Cc2ccccc2)c(C)c1,-18%[59 µM],-17%,11%,21%,8%,-8%
Cc1ccccc1C(=O)N(CC(=O)Nc1sc(C)c(C)c1C(N)=O)C1CCCC1,-15%,-31%,-8%,23%,7%,-16%
S=c1[nH]nc(Cc2ccccc2)n1-c1ccccc1,8.9µM*,4µM*,3%,23%,-8%,-10%
Cc1sc2nc(CN3CCOCC3)nc(N3CCC(C(N)=O)CC3)c2c1C,-11%[59 µM],-27%[57.1 µM],13%,53%,-1%,-8%
COc1cc(/C=C/C(=O)NC(C)C2CC3CCC2C3)cc(OC)c1OC (stereo not given),20%,-5%,4%,19%,3%,-5%
O=C(CSc1ncc(C(F)(F)F)cc1Cl)N1CCN(S(=O)(=O)c2ccc3ccccc3c2)CC1,11%[59 µM],?,-3%,-8%,12%,24µM*
O=C(/C=C/c1ccccc1)Nc1ccc2c(c1)C(=O)NC2=O,-3%,-16%,-6%,34%,-5%,4%
O=C(Nc1cc(Sc2ccccn2)cc([N+](=O)[O-])c1)c1ccc([N+](=O)[O-])cc1,-13%[12.7 µM],3.2µM*,?,-11%,5%,1.1µM*
COc1ccc(-c2nc(N)n(C(=O)c3cccs3)n2)cc1,-3%[59 µM],89µM*,-9%,12%,-1%,-2%
Cc1ccc(N2CCN(C(=S)c3ccc(N(C)C)cc3)CC2)cc1,5µM*,32µM*,13µM*,?,20µM*,17µM*
CC(C)S(=O)(=O)C1=NSC2=NC(=O)/C(=C\c3ccc(-c4cccc(C(=O)O)c4)o3)C(=N)N21,40µM*,?,79µM*,10%,14µM*,-14%
COC(=O)c1cc(Br)c(=O)n(-c2cc(C)on2)c1,4%,4%,15%,26%,6%,2%
Cc1nn(-c2ccc(N3CCCC3)nn2)c(C)c1CCC(=O)N1CCN(c2ccccc2F)CC1,12%[59 µM],-25%,-26%,4%,nt,nt
CC(=O)Nc1cc(-c2ccccc2)ccc1O,28µM*,-5%,23%,26%,-11%,-1%
CCc1ccc(N2CC(C(=O)N/N=C/c3ccccc3)CC2=O)cc1 (stereo not given),nt,?,nt,-6%,nt,27µM*
O=[N+]([O-])c1ccccc1OCCNCc1ccccc1,7.9µM*,45µM*,?,?,-20%,-3%
Cc1cc(=O)oc2c(O)c(O)ccc12,nt,10µM*,nt,18%,45µM*,?
CCn1c2ccccc2c2cc(C3C(C#N)=C(C)NC(C)=C3C#N)ccc21,14%,9%,10%,55%,-11%,5%
COc1ccc(Cl)cc1CNCCSc1nnnn1C,18%[59 µM],5%,-1%,71%,nt,nt
CCSc1nc2c(sc3ccccc32)c(=O)n1C(C)C,73%,95%,58%,126%,?,-8%
C#C[C@]1(OC(C)=O)CC[C@H]2[C@@H]3CCC4=C/C(=N/O)CC[C@@H]4[C@H]3CC[C@@]21CC,-43%[12.7 µM],nt,nt,nt,79µM*,nt
COc1ccc(CN(C(=O)Nc2cccc(Cl)c2)c2ccccn2)cc1OC,-5%[59 µM],-8%,0%,33%,nt,nt

# Bioassay records as filed in PubChem BioAssay.
